# Results published in PMC4336329 (PLoS ONE, 2015).
# In all, about 310,000 compounds went through this assay and about 14,000 (4.5%) showed an effect of 50% or more. Effects have a minus sign here. Only a selection was taken, and strong results are over-represented in it overall.
# Target: human ether-à-go-go-related gene (hERG) potassium channel (human, UniProt Q12809)
# Experiment: primary screen, population patch clamp on CHO cells stably expressing hERG; higher = less effect of the substance
# 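Note: peak tail current of the secondary pulse compared with the same well before compound.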
# human ether-à-go-go-related gene (hERG) potassium channel, sequence (Q12809 whole entry, looked up): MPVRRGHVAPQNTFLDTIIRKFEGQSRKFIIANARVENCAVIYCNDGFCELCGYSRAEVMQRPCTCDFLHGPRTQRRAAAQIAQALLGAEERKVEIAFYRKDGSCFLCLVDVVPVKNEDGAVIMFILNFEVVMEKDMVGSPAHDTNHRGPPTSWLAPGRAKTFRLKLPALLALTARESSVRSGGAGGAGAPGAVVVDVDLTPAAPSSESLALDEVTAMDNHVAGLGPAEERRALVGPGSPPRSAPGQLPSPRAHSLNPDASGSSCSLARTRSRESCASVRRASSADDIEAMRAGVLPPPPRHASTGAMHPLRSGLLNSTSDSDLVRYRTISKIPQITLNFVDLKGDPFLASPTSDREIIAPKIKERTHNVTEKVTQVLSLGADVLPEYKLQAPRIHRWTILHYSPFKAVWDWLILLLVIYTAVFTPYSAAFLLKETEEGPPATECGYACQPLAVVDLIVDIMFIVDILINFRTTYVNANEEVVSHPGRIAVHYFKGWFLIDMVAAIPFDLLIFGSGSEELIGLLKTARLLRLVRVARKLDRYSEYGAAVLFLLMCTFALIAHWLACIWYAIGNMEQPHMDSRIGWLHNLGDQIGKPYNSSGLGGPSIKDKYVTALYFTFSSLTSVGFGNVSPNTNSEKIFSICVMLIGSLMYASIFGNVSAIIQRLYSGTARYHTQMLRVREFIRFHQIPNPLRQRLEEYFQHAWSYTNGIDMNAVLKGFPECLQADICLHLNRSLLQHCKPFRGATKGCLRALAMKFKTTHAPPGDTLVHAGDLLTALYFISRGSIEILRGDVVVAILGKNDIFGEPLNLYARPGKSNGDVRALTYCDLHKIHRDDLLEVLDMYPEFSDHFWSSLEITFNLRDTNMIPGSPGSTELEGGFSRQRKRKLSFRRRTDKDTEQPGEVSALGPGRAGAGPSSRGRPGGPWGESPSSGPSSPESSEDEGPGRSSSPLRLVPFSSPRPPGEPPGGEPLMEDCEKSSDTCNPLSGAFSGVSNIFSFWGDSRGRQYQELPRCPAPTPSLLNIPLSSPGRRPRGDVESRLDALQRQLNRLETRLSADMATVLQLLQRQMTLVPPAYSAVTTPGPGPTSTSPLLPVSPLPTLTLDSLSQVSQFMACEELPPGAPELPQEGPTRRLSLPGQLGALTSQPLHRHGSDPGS
row,Structure (SMILES),"hERG current change (%, negative = inhibition) at 10uM [%]"
1,COc1ccccc1Nc1nnc(SCc2cc(=O)n3cc(C)ccc3n2)s1,-12.8
2,Cn1cnnc1SCC(=O)Nc1ccccc1Sc1ccccc1,-16.7
3,Cc1nnc(SC(C)C(=O)Nc2ccc(Cl)cn2)n1Cc1ccccc1 (stereo not drawn),-17.3
4,Cc1oc(-c2ccc(Cl)cc2)nc1CS(=O)CC(=O)NCCCN1CC(C)CC(C)C1 (stereo not drawn),-65.5
5,O=C(O)C(=O)O.O=C(c1ccc(F)cc1)N1CCN(C2CCC(c3ccccc3)CC2)CC1 (stereo not drawn),-76
6,O=C(NCC(=O)N1CCN(c2cccc(Cl)c2)CC1)c1ccc(Br)o1,-78.4
7,Nc1nnnn1/N=C/c1ccccc1OCc1ccccc1,19
8,Cc1sc(NC(=O)c2ccco2)c(C(c2cccnc2)N2CCN(CCO)CC2)c1C (stereo not drawn),-20.9
9,Cc1cc(S(=O)(=O)N2CCC(NC(=O)C34CC5CC(CC(C5)C3)C4)CC2)ccc1-n1cnnn1,-15.2
10,O=C(c1cn(Cc2ccccc2)nc1-c1cccnc1)N1CCN(Cc2c(F)cccc2Cl)CC1,-4.33
11,CCOC(=O)c1cnc2c(CC)cccc2c1NCCCN1CCOCC1,-35.6
12,Cc1cc(C)c(C(=O)OCCNC(=O)c2cccnc2)cc1C,-17.3
13,N=c1n(-c2ccccc2)c(O)cc(=O)n1-c1ccccc1,-6.28
14,O=[N+]([O-])c1ccc(C23CC4CC(CC(O)(C4)C2)C3)cc1,-37.8
15,CC(C)(C)c1ccc(-c2nc(C#N)c(N3CCC(C(N)=O)CC3)o2)cc1,-63.3
16,CC1CCN(c2ccccc2NC(=S)NC(=O)c2cccs2)CC1,-50.2
17,CCCNS(=O)(=O)c1cccc2cccnc12,-6.32
18,Cn1c(=O)n(C)c2cc([N+](=O)[O-])c(N3CCN(C(=O)c4ccccc4Br)CC3)cc21,-70.6
19,CN1CCN(CCCNC(=O)c2ccc3c(Cl)c4c(nc3c2)CCCC4)CC1,-6.81

row,Structure (SMILES),"hERG current change (%, negative = inhibition) at 10uM [%]"
1,Cc1ccc(N2CC(C(=O)NCc3ccccn3)CC2=O)cc1 (stereo not drawn),5.36
2,CC1CCCCC1NC(=O)CN1CCC(NC(=O)c2ccc([N+](=O)[O-])cc2)CC1 (stereo not drawn),2.55
3,CCCCNCc1ccc(OCc2ccc(Cl)nc2)c(OC)c1.Cl,-32.7
4,CCN(CC(=O)Nc1c(F)cccc1F)C(=O)Cc1csc(-c2ccc(OC)c(OC)c2)n1,-2.82
5,CC(C)n1c(Nc2ccccc2)nc2ccccc21,-1.84
6,CN(Cc1cn[nH]c1-c1ccc2c(c1)OCO2)C1CCOCC1,12.7
7,O=C(Nc1ccccc1Cl)c1ccc(=O)[nH]n1,8.03
8,O=C(CNC(=O)Cc1ccccc1)NCC(=O)OCc1ccc(C(=O)c2ccccc2)cc1,-5.33
9,O=C(c1cccc(Oc2ccc([N+](=O)[O-])cc2)c1)N1CCOCC1,-34.3
10,COc1cccc(NC(=O)CN2C(=O)COc3ccc(S(=O)(=O)N4CCOCC4)cc32)c1,15.6
11,CCCCn1c(O)c(/C(C)=N/NC(=O)Nc2ccccc2)c(=O)[nH]c1=O,7.7
12,CCCCn1c(CCC)nc([N+](=O)[O-])c1Sc1ccc(Cl)cn1,-53.2
13,CCCCN(C)CCNC(=O)CN1C(=O)CSc2ccc(S(=O)(=O)N3CCCCC3)cc21,-50.6
14,C=CCn1c(SCn2nnc3ccccc3c2=O)nnc1C1CCCCC1,-14.1
15,COc1ccc2nc(N(CCN(C)C)C(=O)c3ccc(C(=O)c4ccccc4)cc3)sc2c1.Cl,-39.2
16,N=c1c2c(-c3ccccc3)c(-c3ccccc3)oc2ncn1CCN1CCOCC1,-70.8
17,O=C(C1CC(=O)N(c2ccc3c(c2)OCCO3)C1)N1CCN(Cc2ccccc2)CC1 (stereo not drawn),0.404
18,Cc1cccc(N2CCN(C(=O)COc3cc(=O)n(C)c4ccccc34)CC2)c1C,-61.2
19,Cl.N=c1sccn1CC(=O)N1CCc2ccccc21,-8.84

row,Structure (SMILES),"hERG current change (%, negative = inhibition) at 10uM [%]"
1,Cc1ccc(CN2CCC(CNS(=O)(=O)c3ccc(-c4ccc(=O)[nH]n4)s3)CC2)cc1,-60.6
2,CC1CCCC(C)N1S(=O)(=O)c1ccc(NC(=O)c2ccccc2C(=O)N2CCOCC2)cc1 (stereo not drawn),-3.57
3,CN(C)C(=S)c1ccc2ccccc2n1,17.1
4,Cc1ccc(-n2cc(-c3ccccc3)c3c(=O)[nH]cnc32)cc1,8.89
5,Cc1cc(C)c(NC(=S)N(CCCN2CCN(C)CC2)Cc2cccs2)c(C)c1,-43.9
6,COc1ccccc1C(CNC(=O)c1cccc(S(=O)(=O)Nc2ccc(C)cc2)c1)N1CCCC1 (stereo not drawn),-29.8
7,Cc1ccc(S(=O)(=O)N(C)CCCC(=O)Nc2ccc(F)cc2)cc1,-30.1
8,Clc1cccc(-c2cc3nc4c(c(N5CCOCC5)n3n2)CCCC4)c1,-6.06
9,COCCN(Cc1cc2cc3c(cc2nc1Cl)OCO3)C(=O)c1ccc(C)cc1,-53.2
10,COc1ccc(C2=NOC(Cn3nc(C(=O)NCc4ccc(C)cc4)cc3-c3ccccc3)C2)cc1 (stereo not drawn),2.68
11,COc1ccc(NS(=O)(=O)c2cccc(C(=O)NCC(c3ccco3)N3CCCC3)c2)cc1 (stereo not drawn),-36.8
12,CCO.NCCc1c[nH]c2ccc(C(N)=O)cc12.O=C([O-])/C=C\C(=O)[O-],11.6
13,CN1C2CCC1CC(NC(=O)c1cc(Cl)cc3[nH]cnc13)C2 (stereo not drawn),4.12
14,COc1ccc(N(C(C)C(=O)N/N=C/c2ccc(OCC(C)C)cc2)S(C)(=O)=O)cc1 (stereo not drawn),-9.12
15,COc1ccc(CN2C[C@H](C)[C@@H](CC(=O)NCc3ccccc3)C2=O)cc1,-10.7
16,COc1ccc(CC2(CO)CCN(Cc3cccnc3)CC2)cc1,-40.3
17,C/C(=N\NC(=O)c1nnn(-c2nonc2N)c1-c1ccc2c(c1)OCO2)c1cccs1,5.22
18,Cl.OC(COc1ccc(Cl)c2ccccc12)CN1CCN(c2ccccn2)CC1 (stereo not drawn),-21.9
19,CC(Sc1ccc([N+](=O)[O-])cn1)C(=O)Nc1nccs1 (stereo not drawn),-5.58
